# Source: the supplement of paper PMC11417369
# The full ranking holds about 25,000 sequences; the median of “ln(normalized median fluorescence intensity)” is about 9.3, and the highest 2% start at about 10. This is one part of a sample in which the highest values are shown more often than they occur.
# Tested on: PF3D7_0420300 AP2 domain 1 (GST-tagged)
# Experiment: gcPBM binding intensity (ln(normalized median fluorescence intensity)); higher = stronger DNA binding
# Summary of the method: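 Using an Agilent 4 × 180k array, primer-extended double-stranded 36-bp intergenic genomic probes and negative controls were exposed for 1 h to GST-fused P. falciparum DNA-binding domains expressed in E. coli. Binding was carried out in 1× PBS with 1% milk, 0.2 mg/ml BSA, 0.5% salmon testes DNA and 0.03% Triton X-100, and protein was detected with Alexa488 anti-GST antibody and a 488 nm scan. Binding intensity is the highest Masliner-normalised natural-log median intensity across replicate spots of either probe orientation.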
row,Sequence,gcPBM binding intensity (ln)
1,AAAACAAACAGACACACACACATATTTATATTTATA [CACACA_site7681],10.1
2,ATATATAACTTTTCTTAACACACAAAAAACAAAAAT [CACACA_site8748],9.56
3,TATATATATATACCTTGTACTTACATTCGCATATAA [XGTACX_site2466],9.32
4,TATATATATAAACACACACACACACCCAAGCGTAGC [CACACA_site4210],10.1
5,CACCCCCACAGACACACACACACACCCATATATATA [CACACA_site364],10.3
6,AACATACACATATACACACACACATATATACATATA [CACACA_site1093],10.2
7,AGTATACTCGGACACACACACACATATATATATATA [CACACA_site5031],10.2
8,GTAAAAAAATAGCACACACACAAAAACACGCACAAA [CACACA_site6723],10.2
9,TACATACAGAAACACACACACACATATATATATATA [CACACA_site2919],10
10,AAAAAAATACAAATATGTACACATATATATTTAAAA [XGTACX_site4729],9
11,CACTAAAATAAACACACACACACACCGATATATATA [CACACA_site9379],10.3
12,CATACATACAAACACACACACACACCGATATATATA [CACACA_site8952],10.3
13,CGCACCCACAGACACACACACACATATATATATATA [CACACA_site2202],10.2
14,CATACATACAAACACACACACATATATATACATACA [CACACA_site852],10.2
15,CAAAAAAACAAACACACACACACACCGATATATATA [CACACA_site9218],10.2
16,TATAACTTTTTTATTACACACCTATGTAATATTATA [CACACA_site944],9.37
17,AAAAATAAAAATTGCACACTAAAAAATTACGCACGA [CACACA_site3418],9.59
18,TATTGCCCTGGACACACACACATATATATATATATA [CACACA_site5389],9.88
19,TATACATAGAAACACACACACATATATATATATATA [CACACA_site2248],9.79
20,ATATTAACTTTTATTACACACTCTCAACTTTTATTT [CACACA_site6176],9.72
21,AAAAAAAAATATCACACACACATAAATATAAACCAA [CACACA_site2279],10.1
22,AATAAAGCAATAAATACACACATATATATATATATA [CACACA_site2934],9.31
23,TTTAACATAAATTAAACACACAATAAAATACATTAA [CACACA_site6699],9.54

row,Sequence,gcPBM binding intensity (ln)
1,ATTCACTAAAAAATTGCATGCAATAAATTTTTTTTT [TGCATGCA_site962],8.91
2,CAACAAAATAAACACACACACACAAACACAAAAAAA [CACACA_site5806],10.3
3,GACAATTATATGTAGGTGCATATACAAATTTTTTAA,9.11
4,TACATATATAAAAAAACACACACATATATATATATA [CACACA_site8315],9.54
5,AAATATAATAAAATGACACACGCATATATATATATA [CACACA_site8900],9.38
6,TAAATAATGTAAAAAACATCATCAAAATGTTAATTA [CACACA_negctrl_site1768],9.09
7,TCTTATAAACTCTGCACACATAATATATTAAATGAG [CACACA_site1936],9.31
8,AAAAAAAAAAAAAAAAAAAAATTTCAATTATATTGA [GTGCAC_negctrl_site642],8.91
9,AAAAAAAATTTTAATTGTACAAAAAAAAAAAATATA [XGTACX_site2259],8.91
10,CATATTTGTGGACACACACACATATTTATATATATA [CACACA_site5887],9.75
11,CATATACATAGACACACACACACATAAATAAATATA [CACACA_site6749],10.1
12,AGATAAAAAAAGTACACACACACATATATATATATA [CACACA_site3072],9.82
13,CATACACCCATACATACACACATACAGATATATATA [CACACA_site5123],9.74
14,AAAGAAAAATTAACATGTACAAAAATTACTTGTTCA [XGTACX_site6725],9.21
15,TATATATAAAAACACACACACACACCCTATAATTAT [CACACA_site4063],10.3
16,CTTTTTTTAATGATAACACACATGTTGTGCATAGAC [CACACA_site3270],9.32
17,ATGGATTATACGTGCACACATATATACCAATAAATA [CACACA_site4524],9.43
18,TATGTTAAAAAAAAAAAAAAGAAAAAAATAAAAGGA [CACACA_negctrl_site119],9.44
19,TAGAATAATCTATAAACACACAAACCCAACAAAAGA [CACACA_site6132],9.86
20,ATAGAAGCTGTTGACGAAGAAAAAAAAAAAAAAAAA [CACACA_negctrl_site110],8.56
21,TAAACACCCATATAAACACACATACATACATACATA [CACACA_site5383],9.7
22,TATATATATATAAACGCATGTAATTTATACACACAT [TGCATGCA_site946],9.41
23,TACACGCATAAACACACACACACACCCATATATATA [CACACA_site8114],10.4

row,Sequence,gcPBM binding intensity (ln)
1,AAAAAAAACGGACACACACACATACAAAATATATAT [CACACA_site4910],10.2
2,CACAAAAAGAAACACACACACATATATATATATATA [CACACA_site999],9.73
3,TATATATAGAAACACACACACACATATATATATATT [CACACA_site2539],10.1
4,TTTCCCATAGGAAAAACACACATATATTATATATAA [CACACA_site1981],9.12
5,CCCGAACAAACAAATAAACACACAAAAAAAAATATA [CACACA_site8540],9.63
6,AAAAAATCACAACACACACACACACTAATAAAAAAA [CACACA_site8410],10.2
7,CACCCACTAATAAACACACACATATATATATATATA [CACACA_site389],9.62
8,AATACTTACCAAAATACACACACACCCAAAATATAT [CACACA_site8559],10.1
9,TTTATTTTATCATTTGCACACGCACGCCCACATAAA [CACACA_site353],9.4
10,CATATATATATATATACACACATATATATTTTCTTT [CACACA_site1457],9.46
11,AAATTAAAAAAAAATAAATAAAAAAAAAAAAAAAAT [CACACA_negctrl_site1611],9.35
12,AAAAAAAAAAAACACACACACAATAGTATATAAATC [CACACA_site956],10.3
13,CAAGAAAAGAAACACACACACATATATATATATATA [CACACA_site3881],9.87
14,TCATTTCACAAACACACACACACAATATATTTCCTT [CACACA_site3905],10.1
15,GTACCTATTTCATACACACACACACCCAAACAAACA [CACACA_site976],10.3
16,TGCAACAAAATAAACACACACACACTAACACAAAAA [CACACA_site7567],10.1
17,ATGGACAAAAAATATATACACACGAGGAAACCAACA [CACACA_site3726],10.1
18,ATCCTACTATGTTATACACACAATTACTTTTTTCTC [CACACA_site3712],9.86
19,GTTAATATTTTTGGGGGTACTTAAAAAAAAAAAAAA [XGTACX_site1477],9.22
20,TGGGAGCACAGACACACACACACACCGATATATATA [CACACA_site8001],10.2
21,CTAAACAAAAAATAATGTACACATACATAAAAAATA [XGTACX_site1808],9.35
22,AATATAAAAATATAAAAACACACGTAAAAAAATTTA [CACACA_site3399],9.73
23,TATAAGAAAAATAACACACACATAAACATAAATACA [CACACA_site5536],9.87

row,Sequence,gcPBM binding intensity (ln)
1,TCATAATGAAAACAAGCACACATACATAAAATAAAA [CACACA_site9069],9.7
2,ATTATCTATCGTTTTTGTACTTACACCTTAATACAA [XGTACX_site7337],9.58
3,TTTTTTTTTTGTTGTTGTACTCTTATATTTTTATAT [XGTACX_site6178],9.7
4,ATATATATGTATAATCGTACAGTTAACGTATTCTTA [XGTACX_site5649],9.26
5,TTTTTTATTTTGTGCACACACATAAAAATATATATA [CACACA_site761],9.5
6,AAGTACATACATAAAACACACACATATATATATATA [CACACA_site8541],9.59
7,TATATATATATATACACACACACACCGATATATATA [CACACA_site8813],10.2
8,CCAACATGCCCACGCACACACAAAAAAAGCATGCAT [CACACA_site4217],9.58
9,GACATAAAATTCAAAGTGCATAAATAAAATAAACCC,9.49
10,TACATAAATACATACATACACACATATATATATATA [CACACA_site2105],9.56
11,GTAATACACAGACACACACACATACACATATTTATA [CACACA_site7313],10
12,CATACATACAAACACACACACACACCCATATATATA [CACACA_site2918],10.4
13,ATCAGTCGGCAGGACAGTACACAGTAGCCAGAAAAT [XGTACX_site2550],9.49
14,TTAGATATAAAAGCATGTACTTGTATAAAATATATA [XGTACX_site8272],9.16
15,TGACATAATGTGTGTAGTACATATATCGTTATTTGA [XGTACX_site5152],9.46
16,GGCATACACGGACACACACACACACCGACATATATA [CACACA_site4493],10.3
17,TATATACCTATATACACACACATATATTATAGATAT [CACACA_site6266],9.82
18,TTGGCATACAGACACACACACACACGCCCACATATA [CACACA_site6425],10.2
19,CACACGCACGGACACACACACAAAAAAAAAAAGAAA [CACACA_site6378],9.7
20,AAAAAGAAAAAACTTACACACATATATACCCCCATG [CACACA_site4463],10.2
